Assay results taken from PubChem BioAssay (NCATS).
“And” between values parts separate entries of the source, which are not always exact repeats. Equal entries are not always repeated. Values without a mark were called inactive. Inconclusive results are not listed. Where a call stands in place of a potency, no number is given. The source made the active and inactive calls. Unless noted, calls come from the whole dose curve; as a rule, active = well fitted curve in the direction sought with a large enough effect; inconclusive = small, poorly fitted or top-dose-only effect, or another doubt; inactive = no such curve, though single readings can be large; an effect the other way counts as inactive or inconclusive.

Experiments:
[1] = Cell Viability - Hek293 (AID 427;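 active = compounds whose dose-response curve shows a full or clear partial loss of cell viability, called from curve shape rather than a numeric limit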;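 note: potency is the fitted concentration of half-maximal effect; cells exposed to compound for 40 hours at 37 °C before reading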); settings: qHTS
Method in brief: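 Luminescent ATP content (CellTiter-Glo, 20 min at room temperature) was measured after a 40 hr, 37 °C compound exposure of HEK293 cells. AC50 values came from Hill-equation fits of qHTS concentration-response data normalized to DMSO and 100 uM tamoxifen.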

[2] = Cell Viability - LYMP2-004 (AID 966); settings: LYMP2-004 lymphoblastoid cell viability, qHTS; series mostly up to 92.2 µM; note: nearly all actives have a fitted effect of over 65% in size
Method in brief: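 Cells seeded 2500/well, rested 5 hr at 37 C, dosed across a concentration series, incubated 24 hr at 37 C, then CellTiter-Glo added for 30 min at room temperature and luminescence read. Hill fitting gave AC50.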

[3] = Cell Viability - LYMP2-005 (AID 967); settings: LYMP2-005 lymphoblastoid cell viability; series mostly up to 92.2 µM
Method in brief: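 Luciferase-based ATP quantitation served as the viability measure in human lymphoblastoid LYMP2-005 cells exposed to test compounds for 24 h at 37 C in complete culture medium. Potency (AC50) was obtained by fitting concentration-response curves with the Hill equation.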

[4] = qHTS assay for small molecule disruptors of the mitochondrial membrane potential - 1 hr assay (AID 651754; calls by dose curve; note: nearly all actives have a fitted effect of over 35% in size; note: potency is the fitted concentration of half-maximal effect); settings: series mostly up to 92.2 µM
Method in brief: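 HepG2, 2,000 cells/well, overnight attachment; cpd or DMSO 1 hr, 37C/5% CO2; Mito-MPS dye 30 min, 37C; fluorescence monomer (490/535) and aggregate (540/590).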

[5] = qHTS assay for small molecule disruptors of the mitochondrial membrane potential - 5 hr assay (AID 651755; calls by dose curve; note: nearly all actives have a fitted effect of over 40% in size; note: potency is the fitted concentration of half-maximal effect); settings: JC-1-type ratio dye; series mostly up to 92.2 µM
Method in brief: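 HepG2, 2,000 cells/well, overnight attach; cpd or DMSO 5 hr, 37C/5% CO2; Mito-MPS 30 min 37C; fluor 490/535 + 540/590 nm.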

[6] = Cell Viability - SK-N-SH (AID 435; calls by dose curve;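 note: potency is the fitted concentration of half-maximal effect; compound exposure lasted 40 h at 37 °C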); settings: SK-N-SH neuroblastoma cell viability qHTS
Method in brief: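 Human neuroblastoma line, 40 h exposure at 37 °C, ATP quantified via luciferase luminescence; DMSO and 100 uM tamoxifen define 0 and 100% inhibition for AC50 fitting.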

[7] = Cell Viability - SH-SY5Y (AID 544); settings: SH-SY5Y neuroblastoma cell viability; viability change, negative = cytotoxic: at 92.2 µM (top of the series);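 note: cells exposed to compound for 40 hours; nearly all actives have a fitted effect of over 55% in size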
Method in brief: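 Luminescent ATP read-out (CellTiter-Glo) measures loss of viable SH-SY5Y neuroblastoma cells after 40 hr compound exposure at 37 °C. AC50 values derive from standard Hill modelling of qHTS concentration-response data.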

[8] = Cell Viability - LYMP2-001 (AID 921); settings: LYMP2-001 lymphoblastoid cell viability; series mostly up to 92.2 µM; note: nearly all actives have a fitted effect of over 70% in size
Method in brief: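 A lymphoblastoid cell line of human origin was treated with library compounds across a concentration series for 24 hours, and viable cell number was estimated from ATP-driven luciferase light output. Hill modeling gave AC50.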

[9] = Cell Viability - LYMP1-003 - Assay at 40 hr (AID 964); settings: LYMP1-003 lymphoblastoid viability; series mostly up to 92.2 µM; note: nearly all actives have a fitted effect of over 60% in size
Method in brief: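 Cells were seeded at 2500 per well and incubated 5 hr at 37 C. Compounds were added across a concentration series and left 40 hr at 37 C. CellTiter-Glo was added for 30 min at room temperature before luminescence reading.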

[10] = Cell Viability - LYMP2-015 (AID 971); settings: LYMP2-015 lymphoblastoid cell viability; series mostly up to 92.2 µM; note: nearly all actives have a fitted effect of over 55% in size
Method in brief: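 Luminescent ATP read-out (CellTiter-Glo) served as the viability measure after lymphoblastoid cells were exposed to compounds for 24 hours at 37 C. Concentration-response data were fitted with the Hill equation to give AC50.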

[11] = Cell Viability - LYMP2-021 (AID 974); settings: LYMP2-021 lymphoblastoid cells viability; series mostly up to 92.2 µM;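 note: compound exposure lasts 24 hours at 37 °C; nearly all actives have a fitted effect of over 55% in size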
Method in brief: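 Plate 2500 lymphoblastoid cells per well and incubate 5 hr at 37 C. Add compounds over a concentration range and incubate 24 hr at 37 C. Add CellTiter-Glo, wait 30 min at room temperature, read luminescence.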

[12] = Cell Viability - LYMP2-006 (AID 978); settings: LYMP2-006 lymphoblastoid cell viability, qHTS; series mostly up to 92.2 µM; note: nearly all actives have a fitted effect of over 60% in size
Method in brief: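 In this cytotoxicity screen, the human lymphoblastoid line grew in complete medium with test compounds for 24 hr at 37 C. Cellular ATP served as the viability signal.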

[13] = Cell Viability - LYMP2-010 (AID 981); settings: LYMP2-010 lymphoblastoid cell viability, qHTS; series mostly up to 92.2 µM; note: nearly all actives have a fitted effect of over 55% in size
Method in brief: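 Luminescent ATP signal (CellTiter-Glo) served as the viability read-out. Cells of the human lymphoblastoid line were treated with compound over a concentration range for 24 hours at 37 C, and AC50 values came from Hill-equation modeling.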

[14] = Cell Viability - LYMP2-012 (AID 982); settings: LYMP2-012 lymphoblastoid cell viability qHTS; series mostly up to 92.2 µM
[15] = Cell Viability - LYMP2-022 (AID 987); settings: LYMP2-022 lymphoblastoid cell viability; series mostly up to 92.2 µM; note: nearly all actives have a fitted effect of over 55% in size
Method in brief: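 qHTS: human lymphoblastoid cells 2500/well; 5 hr 37 C; cpd added; 24 hr 37 C; CellTiter-Glo, 30 min RT; luminescence. AC50 via Hill fit; tetraoctylammonium bromide positive ctrl.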

[16] = Cell Viability - LYMP2-024 (AID 988); settings: LYMP2-024 lymphoblastoid cell viability; series mostly up to 92.2 µM; note: nearly all actives have a fitted effect of over 60% in size
Method in brief: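 Steps: seed 2500 cells/well, 5 hr 37 C; add compound, 24 hr 37 C; add CellTiter-Glo, 30 min room temperature; read luminescence. AC50 derived by Hill modelling of concentration-dependent ATP loss.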

[17] = molecular target: Thyroid hormone receptor beta (Homo sapiens) (UniProt P10828); experiment: qHTS assay for small molecule antagonists of thyroid hormone receptor beta signaling (AID 588547; active = well fitted inhibition curve with a large enough effect in the signal ratio, with a control signal flat, not every such curve was filed as active; the % refers to the signal ratio;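 note: cells stimulated with 0.4 nM T3 agonist during compound exposure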); settings: TR-UAS-bla HEK293, beta-lactamase ratio, antagonist mode, 18 h
Method in brief: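 Inhibition of T3-driven (0.4nM final) beta-lactamase reporter activity was measured over 0.59 nM to 92 uM compound after 18 h at 37 C. The cells were GripTite HEK293 TR-UAS-bla in charcoal/dextran-stripped serum, with CCF4 ratio read-out and IC50 from Hill fits.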

[18] = qHTS assay for small molecule activators of the p53 signaling pathway (AID 651743; active = well fitted activation curve with a large enough effect in the signal ratio, not every such curve was filed as active; the % refers to the signal ratio); settings: HCT-116 p53RE-bla, beta-lactamase FRET ratio, 16 h; activation: active compounds read high
Method in brief: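 Read-out is fluorescence intensity from the LiveBLAzer B/G FRET substrate, added for 2 hours at room temperature after HCT-116 p53RE-bla cells had been incubated with compounds for 16 hours at 37 C.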

[19] = molecular target: Nuclear receptor subfamily 1 group I member 2 (Rattus norvegicus) (UniProt Q9R1A7); experiment: qHTS assay for small molecule activators of the rat pregnane X receptor (rPXR) signaling pathway (AID 651751; call rule not given here); settings: rPXR reporter cells, luciferase (One-Glo), 24 h
[20] = qHTS assay for small molecule antagonists of the retinoid-related orphan receptor gamma (ROR-gamma) signaling pathway - cell viability counter screen (AID 720652; active = well fitted curve in the direction sought with a large enough effect in the repeat runs; an effect the other way counts as inactive or inconclusive;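 note: compound exposure lasted 16 hr before ATP read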); settings: RORgamma reporter cell line viability counter screen; series mostly up to 92.2 µM
Method in brief: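 Luminescence from CellTiter-Glo after 30 min at room temperature reported cellular ATP as the cytotoxicity measure. Cells were the CHO reporter line with doxycycline-induced ROR-gamma expression, exposed to compound for 16 hr at 37 C.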

Thyroid hormone receptor beta (Homo sapiens), sequence (P10828 whole entry, looked up): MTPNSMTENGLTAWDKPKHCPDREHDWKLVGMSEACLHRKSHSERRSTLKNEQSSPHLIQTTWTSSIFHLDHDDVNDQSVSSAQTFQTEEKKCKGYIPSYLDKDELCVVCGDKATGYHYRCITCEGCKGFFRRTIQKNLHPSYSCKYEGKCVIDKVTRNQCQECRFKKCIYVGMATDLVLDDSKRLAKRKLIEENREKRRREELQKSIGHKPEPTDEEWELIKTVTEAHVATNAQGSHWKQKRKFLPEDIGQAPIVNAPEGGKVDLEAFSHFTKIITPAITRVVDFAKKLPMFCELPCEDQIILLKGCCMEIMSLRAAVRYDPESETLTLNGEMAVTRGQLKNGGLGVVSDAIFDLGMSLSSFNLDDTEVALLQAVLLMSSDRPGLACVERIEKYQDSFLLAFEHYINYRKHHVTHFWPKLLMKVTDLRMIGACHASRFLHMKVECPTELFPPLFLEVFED
Nuclear receptor subfamily 1 group I member 2 (Rattus norvegicus), sequence (Q9R1A7 whole entry, looked up): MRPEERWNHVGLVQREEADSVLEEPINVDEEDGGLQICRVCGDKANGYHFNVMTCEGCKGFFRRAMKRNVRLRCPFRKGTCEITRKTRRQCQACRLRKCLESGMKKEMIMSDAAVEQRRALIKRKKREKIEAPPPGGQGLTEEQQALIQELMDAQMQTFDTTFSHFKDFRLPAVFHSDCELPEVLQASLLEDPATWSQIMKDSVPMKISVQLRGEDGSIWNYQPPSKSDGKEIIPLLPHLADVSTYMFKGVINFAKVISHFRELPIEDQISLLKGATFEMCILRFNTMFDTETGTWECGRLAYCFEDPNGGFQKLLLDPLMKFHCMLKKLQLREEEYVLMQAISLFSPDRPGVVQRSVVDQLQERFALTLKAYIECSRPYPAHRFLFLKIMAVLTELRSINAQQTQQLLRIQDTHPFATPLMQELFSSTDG

Question: For O=C=Nc1ccc(Cl)c(Cl)c1, which Potency [1] is on record?
Answer: 38.9 µM (active)

Question: What about the Potency [2] of the same molecule?
Answer: inactive

Question: What about the Potency [3] of the same molecule?
Answer: inactive

Question: What about the Potency [4] of the same molecule?
Answer: 4.22 µM (active)

Question: And the Potency [5]?
Answer: 5.96 µM (active)

Question: What does the source list for C=CC(C)(O)CCCC(C)CCCC(C)CCCC(C)C (stereo unspecified)?
Answer: Potency [1]: > 92 µM; Potency [6]: > 92 µM; Potency [7]: inactive; Potency [8]: inactive; Potency [9]: inactive; Potency [2]: inactive; Potency [10]: inactive; Potency [11]: inactive; Potency [12]: inactive; Potency [13]: inactive; Potency [14]: inactive; Potency [15]: inactive; Potency [16]: inactive; activity change % (negative = inhibition) [17]: 8.61%; activation [18]: -2.56%; max response [19]: 4.48%

Question: Which Potency [1] does the source give for CC(/C=C/C=C(C)/C=C/C(=O)O)=C\C=C\C=C(C)\C=C\C=C(C)\C=C\C(=O)O here?
Answer: > 92 µM

Question: What about the Potency [6] of the same molecule?
Answer: > 92 µM

Question: What about the viability change, negative = cytotoxic [7] of the same molecule?
Answer: -97% (active)

Question: What about the Potency [8] of the same molecule?
Answer: inactive

Question: And the Potency [9]?
Answer: inactive

Question: And the Potency [10]?
Answer: inactive

Question: And the Potency [11]?
Answer: inactive

Question: And the Potency [12]?
Answer: inactive

Question: What about the Potency [13] of the same molecule?
Answer: inactive

Question: And the Potency [16]?
Answer: inactive

Question: What about the activity change % (negative = inhibition) [17] of the same molecule?
Answer: -2.15%

Question: And the activation [18]?
Answer: -5.5%

Question: What about the Potency [4] of the same molecule?
Answer: inactive

Question: And the Potency [5]?
Answer: inactive

Question: And the max response [19]?
Answer: 10.8%

Question: Which Potency [1] does the source give for Brc1cc(Br)c(Oc2cc(Br)c(Br)cc2Br)cc1Br here?
Answer: > 92 µM

Question: What about the Potency [6] of the same molecule?
Answer: > 92 µM

Question: What about the Potency [7] of the same molecule?
Answer: inactive

Question: And the Potency [8]?
Answer: inactive

Question: And the Potency [9]?
Answer: inactive

Question: What about the Potency [2] of the same molecule?
Answer: inactive

Question: And the Potency [3]?
Answer: inactive

Question: And the Potency [10]?
Answer: inactive

Question: What about the Potency [11] of the same molecule?
Answer: inactive

Question: And the Potency [12]?
Answer: inactive

Question: What about the Potency [13] of the same molecule?
Answer: inactive

Question: And the Potency [14]?
Answer: inactive

Question: What about the Potency [15] of the same molecule?
Answer: inactive

Question: And the Potency [16]?
Answer: inactive

Question: And the activity change % (negative = inhibition) [17]?
Answer: 17.2%

Question: What about the Potency [4] of the same molecule?
Answer: inactive

Question: And the Potency [5]?
Answer: inactive

Question: What about the Potency [20] of the same molecule?
Answer: inactive

Question: What about the max response [19] of the same molecule?
Answer: -2.15%

Question: With c1ccc(Nc2cccc3ccccc23)cc1 as the molecule, how does the Potency [1] read?
Answer: > 92 µM

Question: What about the Potency [6] of the same molecule?
Answer: > 92 µM

Question: And the Potency [7]?
Answer: inactive

Question: And the Potency [8]?
Answer: inactive

Question: And the Potency [9]?
Answer: inactive

Question: And the Potency [2]?
Answer: inactive

Question: And the Potency [3]?
Answer: inactive

Question: And the Potency [10]?
Answer: inactive

Question: What about the Potency [11] of the same molecule?
Answer: inactive

Question: And the Potency [12]?
Answer: inactive

Question: What about the Potency [13] of the same molecule?
Answer: inactive

Question: What about the Potency [14] of the same molecule?
Answer: inactive

Question: And the Potency [15]?
Answer: inactive

Question: And the Potency [16]?
Answer: inactive

Question: And the activity change % (negative = inhibition) [17]?
Answer: -18.5% and -42%

Question: What about the activation [18] of the same molecule?
Answer: -1.55% and -1.95%

Question: For Cc1ccccc1OCC1CO1 (stereo unspecified), which Potency [1] is on record?
Answer: > 92 µM

Question: What about the Potency [6] of the same molecule?
Answer: > 92 µM

Question: What about the Potency [7] of the same molecule?
Answer: inactive

Question: And the Potency [8]?
Answer: inactive

Question: And the Potency [9]?
Answer: inactive

Question: And the Potency [2]?
Answer: inactive

Question: What about the Potency [3] of the same molecule?
Answer: inactive

Question: And the Potency [10]?
Answer: inactive

Question: What about the Potency [11] of the same molecule?
Answer: inactive

Question: And the Potency [12]?
Answer: inactive

Question: What about the Potency [13] of the same molecule?
Answer: inactive

Question: What about the Potency [14] of the same molecule?
Answer: inactive

Question: And the Potency [15]?
Answer: inactive

Question: And the Potency [16]?
Answer: inactive

Question: And the activity change % (negative = inhibition) [17]?
Answer: -11%

Question: And the activation [18]?
Answer: -0.32%

Question: And the Potency [4]?
Answer: inactive

Question: What about the Potency [5] of the same molecule?
Answer: inactive

Question: And the Potency [20]?
Answer: inactive

Question: What about the max response [19] of the same molecule?
Answer: 0.751%

Question: For c1cc2c3c(c1)ccc1cccc(c13)C2, which Potency [1] is on record?
Answer: > 92 µM

Question: What about the Potency [6] of the same molecule?
Answer: > 92 µM

Question: And the Potency [7]?
Answer: inactive

Question: And the Potency [8]?
Answer: inactive

Question: What about the Potency [9] of the same molecule?
Answer: inactive

Question: What about the Potency [2] of the same molecule?
Answer: inactive

Question: And the Potency [3]?
Answer: inactive

Question: What about the Potency [10] of the same molecule?
Answer: inactive

Question: What about the Potency [11] of the same molecule?
Answer: inactive

Question: What about the Potency [12] of the same molecule?
Answer: inactive

Question: And the Potency [13]?
Answer: inactive

Question: And the Potency [14]?
Answer: inactive

Question: And the Potency [15]?
Answer: inactive

Question: What about the Potency [16] of the same molecule?
Answer: inactive

Question: What about the activity change % (negative = inhibition) [17] of the same molecule?
Answer: -0.0299%

Question: What about the activation [18] of the same molecule?
Answer: -4.21%

Question: And the Potency [4]?
Answer: inactive

Question: And the Potency [5]?
Answer: inactive

Question: What about the Potency [20] of the same molecule?
Answer: inactive

Question: What about the max response [19] of the same molecule?
Answer: -0.774%
